# Experimental data as given in the supplement of paper PMC4466140.
# Experiments:
# Test in all cases: SPOT peptide array binding signal intensity (averaged, normalized) (arbitrary units (background-subtracted, floor 0; scale differs between SH3 domains)); higher = stronger binding of the SH3 domain to the peptide
# [1] = target: AgAbp1
# In short: (§1)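 SH3 domains from four yeast species were expressed as GST fusions in E. coli BL21(DE3) and purified on glutathione Sepharose. Each was incubated at 10 μg/ml overnight at 4°C in TBS-based blocking buffer on cellulose membranes bearing synthetic 15-mer peptides, in which serines replaced cysteines. Bound protein was detected with anti-GST antibody, an HRP anti-mouse secondary and luminol, then imaged and quantified with Genespotter. The binding signal is the normalized, background-subtracted spot intensity averaged over replicates, in arbitrary units that are not the same from one domain to another.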
# [2] = target: AgBbc1
# In short: as §1
# [3] = target: AgBem1-D1
# In short: as §1
# [4] = target: AgBzz1-D1
# In short: as §1
# [5] = target: AgBzz1-D2
# In short: as §1
# [6] = target: AgCyk3
# In short: as §1
# [7] = target: AgFus1
# In short: as §1
# [8] = target: AgHof1
# In short: as §1
# [9] = target: AgHse1
# In short: as §1
# [10] = target: AgLsb1
# In short: as §1
# [11] = target: AgLsb4
# In short: as §1
# [12] = target: AgMyo5
# In short: as §1
# [13] = target: AgNbp2
# In short: as §1
# [14] = target: AgRvs167
# In short: as §1
# [15] = target: AgSho1
# In short: as §1
# [16] = target: AgSla1-D1-D2
# In short: as §1
# [17] = target: AgSla1-D3
# In short: as §1
# [18] = target: CaAbp1-D1
# In short: as §1
# [19] = target: CaAbp1-D2
# In short: as §1
# [20] = target: CaBbc1
# In short: as §1
# [21] = target: CaBem1-D1
# In short: as §1
# [22] = target: CaBzz1-D1
# In short: as §1
# [23] = target: CaBzz1-D2
# In short: as §1
# [24] = target: CaCyk3
# In short: as §1
# [25] = target: CaFus1
# In short: as §1
# [26] = target: CaHof1
# In short: as §1
# [27] = target: CaHse1
# In short: as §1
# [28] = target: CaLsb1
# In short: as §1
# [29] = target: CaLsb4
# In short: as §1
# [30] = target: CaMyo5
# In short: as §1
# [31] = target: CaNbp2
# In short: as §1
# [32] = target: CaRvs167
# In short: as §1
# [33] = target: CaRvs167-3
# In short: as §1
# [34] = target: CaSho1
# In short: as §1
# [35] = target: CaSla1-D1-D2
# In short: as §1
# [36] = target: CaSla1-D3
# In short: as §1
# [37] = target: ScAbp1
# In short: as §1
# [38] = target: ScBbc1
# In short: as §1
# [39] = target: ScBem1-D1
# In short: as §1
# [40] = target: ScBzz1-D1
# In short: as §1
# [41] = target: ScBzz1-D2
# In short: as §1
# [42] = target: ScCyk3
# In short: as §1
# [43] = target: ScFus1
# In short: as §1
# [44] = target: ScHof1
# In short: as §1
# [45] = target: ScHse1
# In short: as §1
# [46] = target: ScLsb1
# In short: as §1
# [47] = target: ScLsb2
# In short: as §1
# [48] = target: ScLsb3
# In short: as §1
# [49] = target: ScLsb4
# In short: as §1
# [50] = target: ScMyo3
# In short: as §1
# [51] = target: ScMyo5
# In short: as §1
# [52] = target: ScNbp2
# In short: as §1
# [53] = target: ScPex13
# In short: as §1
# [54] = target: ScRvs167
# In short: as §1
# [55] = target: ScSho1
# In short: as §1
# [56] = target: ScSla1-D1-D2
# In short: as §1
# [57] = target: ScSla1-D3
# In short: as §1
# [58] = target: SpAbp1-D1
# In short: as §1
# [59] = target: SpBbc1
# In short: as §1
# [60] = target: SpBzz1-D1
# In short: as §1
# [61] = target: SpBzz1-D2
# In short: as §1
# [62] = target: SpCyk3
# In short: as §1
# [63] = target: SpHof1
# In short: as §1
# [64] = target: SpHof1-2
# In short: as §1
# [65] = target: SpHof1-3
# In short: as §1
# [66] = target: SpHse1
# In short: as §1
# [67] = target: SpLsb1
# In short: as §1
# [68] = target: SpLsb4
# In short: as §1
# [69] = target: SpMyo1
# In short: as §1
# [70] = target: SpNbp2
# In short: as §1
# [71] = target: SpPex13
# In short: as §1
# [72] = target: SpRvs167
# In short: as §1
# [73] = target: SpSla1-D1-D2
# In short: as §1
# [74] = target: SpSla1-D3
# In short: as §1
binder,measurement,setting,value
VQQDSLPKLPFRSWG,SPOT peptide array binding signal intensity,[1],9.5
same,SPOT peptide array binding signal intensity,[2],38.2
same,SPOT peptide array binding signal intensity,[3],3.5
same,SPOT peptide array binding signal intensity,[4],68.5
same,SPOT peptide array binding signal intensity,[5],5.5
same,SPOT peptide array binding signal intensity,[6],29
same,SPOT peptide array binding signal intensity,[7],≤ 0
same,SPOT peptide array binding signal intensity,[8],368
same,SPOT peptide array binding signal intensity,[9],1
same,SPOT peptide array binding signal intensity,[10],295
same,SPOT peptide array binding signal intensity,[11],3220
same,SPOT peptide array binding signal intensity,[12],≤ 0
same,SPOT peptide array binding signal intensity,[13],≤ 0
same,SPOT peptide array binding signal intensity,[14],83.3
same,SPOT peptide array binding signal intensity,[15],20
same,SPOT peptide array binding signal intensity,[16],≤ 0
same,SPOT peptide array binding signal intensity,[17],≤ 0
same,SPOT peptide array binding signal intensity,[18],16
same,SPOT peptide array binding signal intensity,[19],13
same,SPOT peptide array binding signal intensity,[20],220
same,SPOT peptide array binding signal intensity,[21],≤ 0
same,SPOT peptide array binding signal intensity,[22],53
same,SPOT peptide array binding signal intensity,[23],27.5
same,SPOT peptide array binding signal intensity,[24],8
same,SPOT peptide array binding signal intensity,[25],24
same,SPOT peptide array binding signal intensity,[26],4
same,SPOT peptide array binding signal intensity,[27],9.25
same,SPOT peptide array binding signal intensity,[28],≤ 0
same,SPOT peptide array binding signal intensity,[29],6890
same,SPOT peptide array binding signal intensity,[30],0.5
same,SPOT peptide array binding signal intensity,[31],14.5
same,SPOT peptide array binding signal intensity,[32],1260
same,SPOT peptide array binding signal intensity,[33],8.5
same,SPOT peptide array binding signal intensity,[34],27
same,SPOT peptide array binding signal intensity,[35],14
same,SPOT peptide array binding signal intensity,[36],1.5
same,SPOT peptide array binding signal intensity,[37],6.5
same,SPOT peptide array binding signal intensity,[38],3.75
same,SPOT peptide array binding signal intensity,[39],0.5
same,SPOT peptide array binding signal intensity,[40],≤ 0
same,SPOT peptide array binding signal intensity,[41],8
same,SPOT peptide array binding signal intensity,[42],2
same,SPOT peptide array binding signal intensity,[43],≤ 0
same,SPOT peptide array binding signal intensity,[44],178
same,SPOT peptide array binding signal intensity,[45],25
same,SPOT peptide array binding signal intensity,[46],85.5
same,SPOT peptide array binding signal intensity,[47],38.5
same,SPOT peptide array binding signal intensity,[48],5130
same,SPOT peptide array binding signal intensity,[49],3050
same,SPOT peptide array binding signal intensity,[50],≤ 0
same,SPOT peptide array binding signal intensity,[51],≤ 0
same,SPOT peptide array binding signal intensity,[52],≤ 0
same,SPOT peptide array binding signal intensity,[53],2500
same,SPOT peptide array binding signal intensity,[54],2720
same,SPOT peptide array binding signal intensity,[55],300
same,SPOT peptide array binding signal intensity,[56],3.5
same,SPOT peptide array binding signal intensity,[57],≤ 0
same,SPOT peptide array binding signal intensity,[58],25
same,SPOT peptide array binding signal intensity,[59],5.25
same,SPOT peptide array binding signal intensity,[60],275
QQEQNTPPLPPKPKS,SPOT peptide array binding signal intensity,[1],10.5
same,SPOT peptide array binding signal intensity,[2],≤ 0
same,SPOT peptide array binding signal intensity,[3],≤ 0
same,SPOT peptide array binding signal intensity,[4],194
same,SPOT peptide array binding signal intensity,[5],5.5
same,SPOT peptide array binding signal intensity,[6],≤ 0
same,SPOT peptide array binding signal intensity,[7],≤ 0
same,SPOT peptide array binding signal intensity,[8],760
same,SPOT peptide array binding signal intensity,[9],≤ 0
same,SPOT peptide array binding signal intensity,[10],≤ 0
same,SPOT peptide array binding signal intensity,[11],151
same,SPOT peptide array binding signal intensity,[12],≤ 0
same,SPOT peptide array binding signal intensity,[13],≤ 0
same,SPOT peptide array binding signal intensity,[14],≤ 0
same,SPOT peptide array binding signal intensity,[15],16.5
same,SPOT peptide array binding signal intensity,[16],2
same,SPOT peptide array binding signal intensity,[17],3.75
same,SPOT peptide array binding signal intensity,[18],53
same,SPOT peptide array binding signal intensity,[19],33.5
same,SPOT peptide array binding signal intensity,[20],9
same,SPOT peptide array binding signal intensity,[21],≤ 0
same,SPOT peptide array binding signal intensity,[22],166
same,SPOT peptide array binding signal intensity,[23],34.8
same,SPOT peptide array binding signal intensity,[24],≤ 0
same,SPOT peptide array binding signal intensity,[25],9
same,SPOT peptide array binding signal intensity,[26],0.25
same,SPOT peptide array binding signal intensity,[27],404
same,SPOT peptide array binding signal intensity,[28],0.5
same,SPOT peptide array binding signal intensity,[29],1300
same,SPOT peptide array binding signal intensity,[30],≤ 0
same,SPOT peptide array binding signal intensity,[31],≤ 0
same,SPOT peptide array binding signal intensity,[32],≤ 0
same,SPOT peptide array binding signal intensity,[33],≤ 0
same,SPOT peptide array binding signal intensity,[34],13.5
same,SPOT peptide array binding signal intensity,[35],≤ 0
same,SPOT peptide array binding signal intensity,[36],≤ 0
same,SPOT peptide array binding signal intensity,[37],5
same,SPOT peptide array binding signal intensity,[38],2.5
same,SPOT peptide array binding signal intensity,[39],≤ 0
same,SPOT peptide array binding signal intensity,[40],7
same,SPOT peptide array binding signal intensity,[41],3
same,SPOT peptide array binding signal intensity,[42],1
same,SPOT peptide array binding signal intensity,[43],≤ 0
same,SPOT peptide array binding signal intensity,[44],109
same,SPOT peptide array binding signal intensity,[45],≤ 0
same,SPOT peptide array binding signal intensity,[46],223
same,SPOT peptide array binding signal intensity,[47],≤ 0
same,SPOT peptide array binding signal intensity,[48],3310
same,SPOT peptide array binding signal intensity,[49],67
same,SPOT peptide array binding signal intensity,[50],≤ 0
same,SPOT peptide array binding signal intensity,[51],≤ 0
same,SPOT peptide array binding signal intensity,[52],≤ 0
same,SPOT peptide array binding signal intensity,[53],680
same,SPOT peptide array binding signal intensity,[54],58.3
same,SPOT peptide array binding signal intensity,[55],152
same,SPOT peptide array binding signal intensity,[56],≤ 0
same,SPOT peptide array binding signal intensity,[57],≤ 0
same,SPOT peptide array binding signal intensity,[58],23.5
same,SPOT peptide array binding signal intensity,[59],0.5
same,SPOT peptide array binding signal intensity,[60],336
same,SPOT peptide array binding signal intensity,[61],≤ 0
same,SPOT peptide array binding signal intensity,[62],1.5
same,SPOT peptide array binding signal intensity,[63],≤ 0
same,SPOT peptide array binding signal intensity,[64],12.2
same,SPOT peptide array binding signal intensity,[65],16
same,SPOT peptide array binding signal intensity,[66],28.2
same,SPOT peptide array binding signal intensity,[67],585
same,SPOT peptide array binding signal intensity,[68],1340
same,SPOT peptide array binding signal intensity,[69],≤ 0
same,SPOT peptide array binding signal intensity,[70],≤ 0
same,SPOT peptide array binding signal intensity,[71],≤ 0
same,SPOT peptide array binding signal intensity,[72],462
same,SPOT peptide array binding signal intensity,[73],≤ 0
same,SPOT peptide array binding signal intensity,[74],≤ 0
